Hits are enriched below; roughly 6.3% of the tested compounds scored in any of these assays.
Fluor 339 460 – intrinsic fluorescence of library compounds, ex339/em460 – biochemical, MLSMR library, data from DPM-DC assay, artefact control, profiling panel | AID 709 | 65,000 compounds, 5.5% hits | fluorescence fold increase at 10 µM | compound autofluorescence, ex339/em460 nm, NADH buffer; stronger effect = higher value; 1 = no-compound wells, NADH background;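 active = at 10 µM, mean starting fluorescence two-fold or more over control wells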;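 also: signal is the first read of a kinetic run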
Spn PMK inh – inhibitors of Streptococcus pneumoniae phosphomevalonate kinase; purified PMK, PK/LDH-coupled NADH absorbance 340 nm; inhibition, % at 10 µM; 65,000 compounds, 0.49% hits;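 active = top-ranked compounds by inhibition in the single 10 µM screen, taking a fixed number of the strongest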;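 also: 0% = full reaction with DMSO carrier and 100% = background rate without enzyme reaction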
DPM-DC inhibit – blocks S. pneumoniae diphosphomevalonate decarboxylase; calls only at 10 µM; purified DPM-DC, PK/LDH coupled NADH fluorescence; 65,000 compounds, 0.49% hits; AID 556;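 active = the 320 compounds with the highest percent inhibition in the single-dose primary screen, excluding strongly autofluorescent ones, cut at about 32% in these data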;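 also: kinetic rate of NADH fluorescence loss reporting ADP formed by the decarboxylase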
NADH enzymes – inhibition of NAD/NADH coupling enzymes, library profiling. coupled PK/LDH NADH assays, four targets. IC50, µM (highest dose often 10 µM), inactives show top-dose inhibition. 65,000 compounds, 0.02% hits;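 active = single-dose screening hits from any of four coupled enzyme assays that gave an IC50 when retested across doses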;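 also: the DPM-DC format reads NADH fluorescence rather than 340 nm absorbance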
A340 absorber – compound absorbs light at 340 nm; compound absorbance at 340 nm, fold over control; fold change at 10 µM; 65,000 tested, under 10 active; AID 708;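 active = at 10 µM dose, initial 340 nm absorbance at least 2 fold that of control wells; inactive = change under 2 fold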;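 also: initial absorbance extrapolated from kinetic A340 decline of NADH oxidation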
MK inhibit – blocks S. pneumoniae mevalonate kinase; purified MK, PK/LDH-coupled NADH absorbance 340 nm; inhibition, % at 10 µM; 65,000 compounds, 0.48% hits; AID 555;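 active = ranked among the strongest by inhibition in the single 10 µM screen, a fixed top-ranked set picked for dose follow-up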
Starred values were filed as active, the others as inactive; i = inactive; . = no result shown; + = active, no number.

SMILES	Fluor 339 460	Spn PMK inh	DPM-DC inhibit	NADH enzymes	A340 absorber	MK inhibit
O=C(CSc1n[nH]c(-c2ccc(S(=O)(=O)N3CCCCC3)cc2)n1)Nc1nccs1	2.6*	7	i	10%	1.1	5
CC1Cc2ccccc2N1C(=O)c1cc2c(=O)n3ccccc3nc2n1C (stereo not given)	1.7	7	i	2%	1.1	0
Cc1ccc2cc(C#N)c(NCCNC(=O)C3CCC3)nc2c1C	3.1*	14	i	12%	1.1	1
COc1cc(C2N(c3ccccc3)CCN2c2ccccc2)cc(OC)c1OC	1.1	3	i	1%	1.1	0
O=C1CC(C(=O)NCc2ccccc2)C2(CCCC2)O1 (stereo not given)	1.1	2	i	3%	1	7
Cc1c(O)ccc2c3c(c(=O)oc12)CCCC3	3.9*	8	.	9%	1.1	9
CCOC(=O)c1ccccc1OCc1cc(/C=N/n2cncn2)ccc1OC	1.1	0	i	5%	1.1	15
Nc1nc(N2CCOCC2)nc2ccccc12	4*	2	.	7%	1	12
CCOC(=O)c1sc2nc(NC(=O)c3cccs3)sc2c1C	2.1*	0	.	0%	1.1	0
CCCn1nnc(NC(=O)Cc2ccc(Cl)cc2)n1	1.1	10	i	6%	1	3
COc1ccc(S(=O)(=O)NCC(=O)N(CC(=O)NCC2CCCO2)c2ccccc2C)cc1 (stereo not given)	1.1	18	i	4%	0.96	8
C/C(NC(=O)c1ccccc1)=C1/C(=O)CC2C1C2(C)C (stereo not given)	1.1	0	i	2%	1.1	6
CCOC(=O)CSc1nc2ccsc2c(=O)n1C1CCN(C(=O)OCC)CC1	1.1	14	i	5%	1	1
CC(=O)/C=C(\C)Nc1ccc(-c2cnc(-c3ccccc3)o2)cc1	2.2*	2	.	9%	1.2	15
Cc1nc2nc(-c3ccco3)nn2c(C)c1Cl	4*	12	.	13%	1.1	13
COc1ccc(C2C3=C(CC(C)(C)CC3=O)Oc3ncn4nc(-c5cccnc5)nc4c32)cc1 (stereo not given)	1	12	i	3%	0.98	1
COC(=O)CSc1nnc2c3c4c(sc3nc(-n3nc(C)cc3C)n12)COC(C)(C)C4	2.7*	0	i	7%	1.1	12
COC(=O)c1c(S(N)(=O)=O)c2ccccc2n1C	2.1*	12	.	10%	1	7
Cc1onc(-c2ccccc2Cl)c1C(=O)NCCn1c(C)cc2ccccc21	1	7	i	3%	0.98	5
COCCCn1c2nc3ccccc3nc2c2c(=O)n(-c3ccccc3OC)cnc21	2.4*	12	i	8%	1.1	7
CCCc1cc(N2CCN(c3ccccn3)CC2)n2nc(C)c(-c3ccccc3)c2n1	2.8*	0	i	6%	1	9
COc1ccc(NC(=O)c2ccco2)c(NC(=O)Cc2cccs2)c1	1.1	1	i	2%	1	5
Nc1nc(-c2cccs2)c(NC(=O)c2ccccc2)s1	1.1	12	i	6%	1	5
COC(=O)C1=C(C)N(c2ccc(Cl)c(Cl)c2)C(=O)C1	1.1	0	i	0%	1.1	0
CN(C)C=Nc1ncc2c3ccccc3n(Cc3ccccc3)c2c1C#N	3*	0	.	3%	1.1	5
SMILES	Fluor 339 460	Spn PMK inh	DPM-DC inhibit	NADH enzymes	A340 absorber	MK inhibit
C=CCn1cnc2c(c1=O)c1nc3ccccc3nc1n2/N=C/c1ccccn1	2.5*	7	i	12%	1.2	7
CC(=O)N1CCN=C1SCc1ccccc1F	1	0	i	2%	1.1	4
COc1ccc(CNC(=O)c2cnc3scc(C)n3c2=O)cc1	2.1*	13	.	9%	1.2	5
CCOC(=O)C1=C(O)C(=O)N(c2ccc(S(N)(=O)=O)cc2)C1c1ccc(OC)cc1 (stereo not given)	2.1*	35*	i	27%	1.1	21
COc1ccc(C(=O)N2CCN(Cc3cc(OC)c(O)c(OC)c3)CC2)cc1OC	1.1	4	i	4%	1	9
CCOC(=O)C(C(C)=O)c1c(Br)c(O)c(O)c2c(C(=O)c3ccc(C)cc3)coc12 (stereo not given)	1.1	1	i	0%	1.1	0
COc1cccc(-c2nc(C(N)=O)c3[nH]c(=O)n(-c4ccccc4)c3n2)c1OC	1.1	3	i	4%	1.1	3
COc1ccc(-c2nc(C#N)c(NCC3CCCO3)o2)cc1 (stereo not given)	2.3*	0	.	2%	1.1	4
c1ccc2c(c1)[nH]c1c(N3CCOCC3)ncnc12	1.7	2	i	5%	1.1	3
CCC(=O)OC1(C#CCOc2ccc(OC)cc2)CCN(C)CC1	1	1	i	1%	1	6
Cc1ccc2nc(-c3ccccn3)oc2c1	3*	17	i	16%	1	11
COc1ccc(-c2cc(C(F)(F)F)nc(SCC(=O)NCc3ccco3)n2)cc1OC	2.7*	12	.	4%	1	9
O=C(Nc1nccs1)c1ccc(NC(=O)c2ccco2)cc1	1.1	6	i	3%	1.1	3
COc1ccc(-c2cc(C(F)(F)F)n3ncc(C(=O)NCC4CCCO4)c3n2)cc1 (stereo not given)	3*	5	.	2%	1.1	8
Cc1cccc(Nc2n[nH]c(=S)s2)c1C	1.1	0	+	29%	1.1	54*
Cc1ccc(S(=O)(=O)N2CCOCC(=O)NCCOCCNC(=O)COCC2)cc1	1	0	+	11%	0.99	4
CCn1cc(C(=O)Nc2nncs2)c(=O)c2cc(F)c(N3CCN(C(=O)c4ccco4)CC3)cc21	2.4*	19	i	15%	1	5
COc1ccc(-c2nc(C#N)c(N3CC(C)OC(C)C3)o2)cc1OC (stereo not given)	2.1*	0	.	4%	1.1	7
CC(=O)C1=C(O)C(=O)N(Cc2ccco2)C1c1ccc(F)cc1 (stereo not given)	1	3	i	5%	1	11
COc1ccc(Cn2c(C)nc3oc4cc(OC)ccc4c(=O)c3c2=O)cc1	1.1	0	i	2%	1.1	6
CCOC(=O)CNC(=O)Nc1nnc(-c2ccc(OCC)cc2)o1	1.5	28*	i	7%	1	4
Cc1ccc(S(=O)(=O)c2cc3c(=O)n4cccc(C)c4nc3n(CC3CCCO3)c2=N)cc1 (stereo not given)	1.5	6	i	10%	1	7
Cc1ccc(-c2nc3ccccc3n3nnnc23)cc1	3.8*	7	.	8%	1.1	9
CC1(C)Cc2c(c(N3CCOCC3)nc3sc(C#N)c(N)c23)CS1	2.5*	0	.	2%	1.1	7

High-throughput results from PubChem BioAssay.
